Our source for the inhibition values is PubChem BioAssay AID485344 (National Center for Advancing Translational Sciences (NCATS), 2010).

“And” between values parts separate entries of the source, which are not always exact repeats. Identical values can stand only once. About 6,900 (2%) of roughly 340,000 compounds were called active. Cut-off read from the data, not from the text of the source: active = inhibition above about 30%; inactive = below that, where a call was filed. The list comes from a sample in which actives are over-represented; it also holds similar structures and randomly drawn compounds.

For this assay, the target named is D(2) dopamine receptor (Homo sapiens) (UniProt P14416). Put plainly: HTS Assay for Allosteric Antagonists of the Human D2 Dopamine Receptor: Primary Screen for Antagonists. Note: 0% is about no effect. The conditions noted are these: HEK293 TREx D2 cells, calcium flux, dopamine EC80; at 10 µM; hits give high values. Summed up: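 Measurement of antagonist activity uses fluorescent calcium dye in inducible HEK293 T-REx D2 cells: 10 s baseline, compound addition with 180 s read, EC80 dopamine addition with a further 180 s read.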
D(2) dopamine receptor (Homo sapiens), sequence (P14416 whole entry, looked up): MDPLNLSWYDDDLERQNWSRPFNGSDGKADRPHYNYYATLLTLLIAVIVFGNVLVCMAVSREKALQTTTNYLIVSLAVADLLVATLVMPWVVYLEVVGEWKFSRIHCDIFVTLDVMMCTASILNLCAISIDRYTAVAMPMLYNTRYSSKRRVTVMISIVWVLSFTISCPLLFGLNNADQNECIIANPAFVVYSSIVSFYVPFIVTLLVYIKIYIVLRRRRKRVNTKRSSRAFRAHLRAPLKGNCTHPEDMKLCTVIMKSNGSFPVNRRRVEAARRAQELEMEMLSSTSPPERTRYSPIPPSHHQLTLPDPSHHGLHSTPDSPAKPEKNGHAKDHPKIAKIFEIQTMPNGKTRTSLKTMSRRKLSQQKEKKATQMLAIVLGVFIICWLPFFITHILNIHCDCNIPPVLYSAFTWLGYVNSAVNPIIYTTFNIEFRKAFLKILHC
As for `Cc1cc(F)ccc1NC(=S)NCCc1ccccc1`, the inhibition (as a rule, the drop in the measured response relative to a control, in per cent) was -0.203% (inactive). As for `Cc1cc(C)n2nc(C(=O)OCC(=O)N(C)CC(=O)Nc3ccc(F)cc3)nc2n1`, the inhibition is 7.08% (inactive). As for `CN(c1cccc(NC(=O)Nc2ccc(Cl)cc2)c1)S(C)(=O)=O`, the inhibition is 4.52% (inactive). For the compound `COc1ccc(-n2nnnc2SCC(=O)NCc2cccs2)cc1`, the inhibition is -2.89% (inactive). `CC(C)(C)SCCNC(=O)c1cccc([N+](=O)[O-])c1`: the inhibition is 7.44% (inactive). With `COc1ccc(CNC(=O)c2ccc(NS(=O)(=O)c3ccc4[nH]c(=O)[nH]c4c3)cc2)cc1OC`, the inhibition was -22.9% (inactive). Regarding `O=C(COC(=O)c1ccccc1SCC(=O)NC1CCCCC1)NC1CCCCC1`, the inhibition was -0.864% (inactive). Turning to `CC(C(=O)N(C)CC(=O)Nc1ccccc1C(F)(F)F)N1C(=O)c2ccccc2C1=O` (stereo unspecified), the inhibition was 12.3% (inactive). Then `Cc1oc(-c2ccccc2F)nc1CS(=O)(=O)CC(=O)NCCCN(C)C1CCCCC1`, with 45.2% (active); and `COc1ccc(N2CC(NS(=O)(=O)c3ccc4ccccc4c3)CC2=O)cc1` (stereo unspecified), with 17.1% (inactive); and `CCN(CC)S(=O)(=O)c1cc(C(=O)Nc2cc(S(=O)(=O)N3CCOCC3)ccc2N2CCCC2)ccc1F`, with -9.39% (inactive).

With `CCC(C)C(N=C1NS(=O)(=O)c2ccccc21)C(=O)N1CCC(C)CC1` (stereo unspecified), the inhibition is 17% (inactive).

With `Cc1ccc(S(=O)(=O)N2CCCCC2)cc1C(=O)N(C)CC(=O)Nc1cccc(F)c1`, the inhibition is 31.6% (active). Consider `CCOc1ccc(C(=O)NCC(=O)N2CCN(c3ccc(C(F)(F)F)cn3)CC2)cc1`, for which the inhibition is -6.45% (inactive). `CCN(CC)C(=O)CN(c1cccc([N+](=O)[O-])c1)S(=O)(=O)c1ccccc1`: the inhibition was -8.71% (inactive). In the case of `CC1CN(C2CCCCC2)c2nc3c(c(=O)n(C)c(=O)n3C)n2C1` (stereo unspecified), the inhibition was 38.7% (active). For `CC(=O)Nc1ccc(-c2csc(NC(=O)Nc3ccccc3)n2)cc1`, the inhibition is 0.929% (inactive).

As to `CC(=O)Nc1cccc(C(=O)OCC(=O)c2ccc3c(c2)OCO3)c1`, the inhibition was 13.5% (inactive). In the case of `COc1cccc(C2=CC(=O)C[C@H](c3ccc(F)cc3)C2)c1OC`, the inhibition is 2.64% (inactive). Consider `Cc1ccc(N(CC(O)CN2CCCC2)S(=O)(=O)c2ccccc2)cc1` (stereo unspecified), for which the inhibition was -18.8% (inactive). Turning to `COc1cc(C(=O)NC2CCN(Cc3ccccc3)CC2)cc(Cl)c1OC(C)C`, the inhibition was 47.6% (active). Consider `CCOc1ccccc1C(=O)NC1CC2CCCC(C1)N2Cc1ccccc1` (stereo unspecified), for which the inhibition is 92.5% (active). Take `Cc1ccc(-c2nn(-c3ccccc3)cc2C(=O)NC2CCC(O)CC2)cc1` (stereo unspecified): the inhibition was 11.3% (inactive).

For `CN(Cc1ccccc1)c1nc2c(c(=O)[nH]c(=O)n2C)n1CCSc1nc2ccccc2[nH]1`, the inhibition is 29.2% (inactive). `Cc1c(C(=O)NNC(=O)c2ccncc2)oc2ccccc12`: the inhibition was 13.9% (inactive).

Regarding `Cc1cccc(C)c1OCC(O)CN1CCCCC1` (stereo unspecified), the inhibition was 13.3% (inactive). Then `Cc1ccc(OCC(=O)Nc2ccccc2C(=O)NC2CC2)cc1`, with -3.15% (inactive); and `COc1cccc(CNC(=O)CCC2CCCN(C(=O)c3ccc(F)c(Cl)c3)C2)c1` (stereo unspecified), with 7.84% (inactive).

Turning to `COc1ccccc1N1CCN(C(=O)c2cc3c(-c4ccc(Cl)cc4)nn(C)c3s2)CC1`, the inhibition is 31% (active).

As to `CC(=C1C(=O)c2ccccc2C1=O)N1CCN(c2ccccn2)CC1`, the inhibition is 56.1% (active). `CCOC(=O)N1CCN(C(=O)C2CCN(S(=O)(=O)c3cc(Cl)ccc3OCC)CC2)CC1`: the inhibition was -9.59% (inactive). Turning to `CCOc1ccc(NS(=O)(=O)c2ccc(Cl)c(C(=O)N(C)Cc3cccnc3)c2)cc1`, the inhibition was 10.8% (inactive). `Cc1ccc(OCCCC(=O)Nc2ccc3c(c2)OCCO3)cc1`: the inhibition is -2.09% (inactive). Turning to `Clc1ccc(C[n+]2cc(-c3ccc(Cl)cc3)n3c2CCC3)cc1`, the inhibition was 44.4% (active). The same measure for `C#CCOCCOCCOCCNc1nc(N2CCN(C(=O)CCCCCCCCCCNC(=O)[C@H]([C@@H](C)CC)n3cc(CCCCN=C(N)N)nn3)CC2)nc(N2CCN(C(=O)CCCCCCCCCCNC(=O)[C@H](CO)n3cc(CCCSC)nn3)CC2)n1`: 1.17% (inactive). Then `O=C(Nc1ccon1)c1cccc(Cl)c1`, with 18.9% (inactive); and `Cc1ccc(C)c(OCC(=O)NNC(=O)C2CCC2)c1`, with -10.9% (inactive).

Turning to `COc1cccc(N2CC(NS(=O)(=O)c3ccc(Cl)cc3)CC2=O)c1` (stereo unspecified), the inhibition is 12% (inactive). Then `CN(C)CCCN1C(=O)CSC1c1ccc([N+](=O)[O-])cc1` (stereo unspecified), with 34% (active); and `Cc1ccc(NC(=S)N(CCCN2CCCC2)Cc2cccn2Cc2ccc(Cl)cc2)cc1`, with 3.46% (inactive); and `CCCCC(CCC(=O)Nc1ccc(C(=O)OCC)cc1)C(=O)O` (stereo unspecified), with 4.1% (inactive). Regarding `O=C(NC(=O)c1ccccc1)Nc1ccccc1O`, the inhibition is 40% (active). As for `COc1ccccc1OCCNCC(O)COc1cccc2[nH]c3ccccc3c12` (stereo unspecified), the inhibition was 59.1% (active) and 51.5% (active). The same measure for `Cc1cccc(NC(=O)CN2CCN(CC(=O)NCC3(N4CCCCC4)CCCCC3)CC2)c1C`: 6.75% (inactive); for `COc1ccc(NC(=O)C(=O)NCC(c2ccco2)N2CCc3ccccc3C2)cc1` (stereo unspecified): -3.07% (inactive).

As for `CC(=O)c1ccc(OCCCC(=O)Nc2ccc(C)c(S(=O)(=O)N3CCOCC3)c2)cc1`, the inhibition was 6.79% (inactive). Consider `COc1ccc(Cn2c(=S)[nH]c3cc(C(=O)N4CCCCC4)ccc3c2=O)cc1`, for which the inhibition is -3.83% (inactive). As to `O=C(CCc1nc(-c2ccccc2)no1)Nc1cccc(C(=O)NC2CC2)c1`, the inhibition was -8.46% (inactive).

Consider `Cc1nnc(NC(=O)c2ccc3nccnc3c2)s1`, for which the inhibition was 3.14% (inactive). `CCN(CC)C(CNC(=O)CSc1nnnn1-c1cccc(F)c1)c1ccco1` (stereo unspecified): the inhibition is -7.6% (inactive).

`Cc1cc(C(=O)Nc2nnc(C3CC3)s2)c(C)s1`: the inhibition is 3.85% (inactive). Regarding `CCOc1ccc(NC(=O)CN(C)C(=O)CSc2ccccc2)cc1OCC`, the inhibition is 13.7% (inactive).

On to `CCOc1ccc(S(=O)(=O)N2CCC(C(=O)OCc3ccc(OC)cc3)CC2)cc1`, for which the inhibition was 5.17% (inactive).

As for `Cn1c(N)c(C(=O)COC(=O)/C=C/c2cccc(C(F)(F)F)c2)c(=O)n(C)c1=O`, the inhibition was -16.8% (inactive). With `Cc1cccc(-c2ncc(CN3CCC(CO)(CCCc4ccccc4)CC3)cn2)c1`, the inhibition is 6.88% (inactive). Consider `Cc1cc(OCCN2CCCC2)cc(C(C)C)c1`, for which the inhibition was 46.1% (active). Then `CC(C(=O)N1CCc2ccccc21)N(C)CC(=O)Nc1ccc(F)cc1` (stereo unspecified), with 17.3% (inactive). The same measure for `CCOc1ccccc1C1NC(=O)NC(C)=C1C(=O)OCc1ccco1` (stereo unspecified): -14.9% (inactive). The same measure for `Cc1c(CN2CCCC(C(=O)c3cccc(Cl)c3)C2)c(=O)n(-c2ccccc2)n1C` (stereo unspecified): -0.0762% (inactive). Turning to `Cc1nc(SCC(=O)NC2CCCCC2C)c(C#N)c(C)c1C` (stereo unspecified), the inhibition was -2.83% (inactive). Regarding `Cc1ccc(C(CC(=O)O)NC(=O)c2ccc(S(=O)(=O)N3CCCC3)cc2)cc1` (stereo unspecified), the inhibition was 8.12% (inactive). Turning to `O=C(Nc1ccccc1C(=O)Nc1ccncc1)c1ccc([N+](=O)[O-])cc1`, the inhibition was -16% (inactive). With `COc1cc(OC)cc(C(=O)NNC(=O)CCOc2ccccc2OC)c1`, the inhibition is 23.6% (inactive). With `COc1ccc(OC)c(CNC(=O)Cn2nc(C)c3c(C)n(-c4ccc(C)cc4)nc3c2=O)c1`, the inhibition is 30% (active).

With `O=C(CSc1nc2ccccc2[nH]1)N/N=C/C=C\c1ccccc1[N+](=O)[O-]`, the inhibition was -1.1% (inactive).

On to `CCOc1ncccc1C(=O)OCC(=O)N1c2ccccc2CC1C` (stereo unspecified), for which the inhibition is -9.6% (inactive). The same measure for `O=C(CSc1nnc(CN2CCCC2)n1-c1ccc(F)cc1)c1ccc2c(c1)OCO2`: 8.14% (inactive); for `Cc1cccc(NC(=O)C2CCCN(C(=O)Nc3ccc(F)cc3)C2)c1C` (stereo unspecified): 36% (active). In the case of `COc1ccccc1NC(=O)COc1ccc(C(=O)OCC(=O)N(C(C)C)C(C)C)cc1OC`, the inhibition is 11.9% (inactive). `CC1CCCCN1C(=S)NCc1ccccc1` (stereo unspecified): the inhibition is 31.9% (active). On to `OCC[C@H]1C[C@@H](O)[C@H](O)[C@@]2(OCCc3ccccc32)O1`, for which the inhibition is 3.29% (inactive). With `CCCc1[nH]nc2c1C(c1ccc(OC)c(Cn3nc(C)c(Br)c3C)c1)C(C#N)=C(N)O2` (stereo unspecified), the inhibition was -23.9% (inactive). Consider `COc1cc(OC)c(C(=O)OCC(=O)N2CC(=O)Nc3ccccc32)cc1OC`, for which the inhibition was -2.09% (inactive).

For `CCN1CCN(C(=O)c2ccccc2N(C)S(=O)(=O)c2ccc(C)cc2)CC1`, the inhibition was 40.9% (active). With `CCCCCN(C(=O)CCC(=O)OCCOc1ccc(OC)cc1)c1c(N)n(CCCC)c(=O)[nH]c1=O`, the inhibition was -2.34% (inactive). For the compound `C[C@H](OC(=O)n1ccnc1)[C@@H]1O[C@@]2(C)CCC[C@@H]1O2`, the inhibition was -7.72% (inactive).

Turning to `CCc1ccc(CNC(=O)C2CCCN(c3nc4ccccc4o3)C2)cc1` (stereo unspecified), the inhibition was 39.6% (active). Turning to `Cc1ccccc1C(OCCN(C)C)C1CCCCC1` (stereo unspecified), the inhibition was 86.8% (active).

For the compound `COc1ccccc1N1CC(O)=C(c2nc3ccccc3s2)C1=N`, the inhibition was 16.1% (inactive).

For the compound `CCCCCCSc1nsc(N)n1`, the inhibition was 51.1% (active).

For the compound `CN(CC(=O)NCC(c1ccccc1)N1CCCC1)S(=O)(=O)c1ccc(Cl)cc1` (stereo unspecified), the inhibition was 11.7% (inactive).

`O=C(CCCN1C(=O)/C(=C\c2ccccc2)SC1=S)Nc1ccccc1O`: the inhibition was -8.37% (inactive). Turning to `CCc1nnc(NC(=O)c2cc(S(=O)(=O)N3CCCCC3)ccc2C)s1`, the inhibition is -4.7% (inactive). Take `Cc1cc(C)n(-c2nnc(C)n2NC(=O)c2cccc(Cl)c2)n1`: the inhibition was 46.8% (active). Take `CC1CN(C(=O)CCC(=O)NC2CCN(Cc3ccccc3)CC2)c2ccccc2O1` (stereo unspecified): the inhibition is -8.98% (inactive). Turning to `CCS(=O)(=O)N1CCC(N2CCN(c3ccccc3)CC2)CC1`, the inhibition was 73.1% (active). On to `O=C(Cn1c(=O)sc2ccccc21)Nc1ccc2c(c1)OCCO2`, for which the inhibition is -10.2% (inactive).

Turning to `COc1cc(OC)cc(C(=O)NCC(=O)N2CCCCCCC2)c1`, the inhibition is 33.6% (active). The same measure for `COC(=O)c1cc(S(=O)(=O)NCC2CCN(Cc3ccc(Cl)cc3)CC2)cn1C`: -3.52% (inactive); for `O=C(NCCc1ccco1)C(=O)NCCC1CCCCN1S(=O)(=O)c1ccccc1` (stereo unspecified): -16% (inactive); for `O=C(CCc1nc2sc3c(c2c(=O)[nH]1)CCCC3)NCC(=O)Nc1ccccc1Br`: 11% (inactive). In the case of `COc1ccc(-c2nn(-c3ccccc3)cc2/C=C\C(=O)Nc2ccc(C(=O)O)cc2)cc1`, the inhibition is 0.137% (inactive). Take `CN(CC(=O)Nc1c(Cl)cccc1Cl)C(=O)CC1OC(=O)c2ccccc21` (stereo unspecified): the inhibition is 4.45% (inactive).

Take `O=C(c1c(F)cccc1F)N1CCN(S(=O)(=O)c2ccc3c(c2)OCCO3)CC1`: the inhibition is 8.79% (inactive).

Turning to `Cc1cc(C(=O)CCC(=O)NNC(=O)c2ccccc2O)c(C)s1`, the inhibition is 19.4% (inactive). Turning to `O=C(CCC(=O)c1cccs1)NC1CCCCCC1`, the inhibition was -3.48% (inactive).
